Results filed as inconclusive are left out. Calls of active or inactive are those of the source. The calls were made as follows, unless noted: active = hit-call score of the fitted dose curve at least 0.9, where 1 is the maximum; inactive = score below 0.9.
Experiments:
[1] = molecular target: Bile acid receptor (Homo sapiens) (UniProt Q96RI1); assay: ATG_FXR_TRANS: Attagene TRANS-FACTORIAL HepG2 Assay for Farnesoid X Receptor (FXR) (AID 2282979; active = hit-call score of the fitted dose curve at least 0.9, where 1 is the maximum;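 also: hits raise reporter mRNA above DMSO so AC50 marks FXR activation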); settings: HepG2 Attagene TRANS FXR-GAL4 reporter transcription
Bile acid receptor (Homo sapiens), sequence (Q96RI1 whole entry, looked up, the tested form may be a part): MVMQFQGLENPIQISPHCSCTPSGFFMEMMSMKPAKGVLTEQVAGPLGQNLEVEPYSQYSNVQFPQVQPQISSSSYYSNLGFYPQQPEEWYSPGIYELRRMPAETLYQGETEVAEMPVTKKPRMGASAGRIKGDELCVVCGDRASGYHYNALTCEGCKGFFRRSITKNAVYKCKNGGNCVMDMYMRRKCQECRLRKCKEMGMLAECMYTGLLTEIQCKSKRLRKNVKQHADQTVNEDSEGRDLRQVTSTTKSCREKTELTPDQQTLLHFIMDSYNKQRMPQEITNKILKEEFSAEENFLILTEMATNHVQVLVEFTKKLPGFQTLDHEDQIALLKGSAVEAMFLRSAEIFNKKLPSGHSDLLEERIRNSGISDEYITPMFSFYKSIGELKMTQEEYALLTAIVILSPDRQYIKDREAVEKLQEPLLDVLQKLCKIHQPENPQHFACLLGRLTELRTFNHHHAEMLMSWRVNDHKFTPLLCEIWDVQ
Method in brief: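 After 24 h chemical treatment of transfected HepG2 cells, GAL4-UAS reporter transcripts driven by an exogenous FXR-GAL4 fusion were measured by RT-PCR and capillary electrophoresis. Increases over DMSO were fitted.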

[2] = molecular target: Oxysterols receptor LXR-alpha (Homo sapiens) (UniProt Q13133); assay: ATG_LXRa_TRANS: Attagene TRANS-FACTORIAL HepG2 Assay for human Liver X Receptor alpha (LXRa) (AID 2282980; active = hit-call score of the fitted dose curve at least 0.9, where 1 is the maximum); settings: HepG2 Attagene TRANS reporter, LXRa transactivation
Oxysterols receptor LXR-alpha (Homo sapiens), sequence (Q13133 whole entry, looked up, the tested form may be a part): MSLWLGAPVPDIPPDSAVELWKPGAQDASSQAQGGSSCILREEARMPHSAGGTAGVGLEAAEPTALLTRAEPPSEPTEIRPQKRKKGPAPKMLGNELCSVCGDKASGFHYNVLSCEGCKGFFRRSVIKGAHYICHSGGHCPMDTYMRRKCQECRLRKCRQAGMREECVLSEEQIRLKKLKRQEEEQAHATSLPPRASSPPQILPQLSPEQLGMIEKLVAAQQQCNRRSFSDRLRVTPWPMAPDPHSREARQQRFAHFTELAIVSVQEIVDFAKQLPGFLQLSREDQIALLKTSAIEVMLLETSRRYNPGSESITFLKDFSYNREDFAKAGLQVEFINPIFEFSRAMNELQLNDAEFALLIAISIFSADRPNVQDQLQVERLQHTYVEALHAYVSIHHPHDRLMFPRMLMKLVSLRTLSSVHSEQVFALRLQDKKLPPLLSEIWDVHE
Method in brief: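 In this multiplexed TRANS system, compounds act on HepG2 cells carrying GAL4-UAS reporter units and a receptor-GAL4 fusion for 24 h. Induced reporter RNA is amplified, fluorescently labelled and sized by capillary electrophoresis, with DMSO as baseline.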

[3] = ATG_M_32_TRANS: Attagene TRANS-FACTORIAL HepG2 Assay for M32 Transcription Factor (Internal Marker) (AID 2282984; active = hit-call score of the fitted dose curve at least 0.9, where 1 is the maximum;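 also: transcript level of a background control reporter unit measured by RT-PCR and capillary electrophoresis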); settings: HepG2 Attagene TRANS M32 internal marker reporter
Method in brief: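 Internal background reporter in transfected HepG2: after 24 h chemical exposure, RNA reverse-transcribed, reporter cDNA amplified, fluorescently labelled and HpaI-cut, then sized by capillary electrophoresis. Gain of signal fitted against DMSO control.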

[4] = molecular target: Transcriptional activator Myb (Homo sapiens) (UniProt P10242); assay: ATG_Myb_CIS: Attagene CIS-FACTORIAL HepG2 Assay for human Myeloblastosis (Myb) Proto-Oncogene Transcription Factor (AID 2282986); settings: HepG2 Attagene CIS-FACTORIAL Myb reporter transcription; actives raise or lower the signal
Transcriptional activator Myb (Homo sapiens), sequence (P10242 whole entry, looked up): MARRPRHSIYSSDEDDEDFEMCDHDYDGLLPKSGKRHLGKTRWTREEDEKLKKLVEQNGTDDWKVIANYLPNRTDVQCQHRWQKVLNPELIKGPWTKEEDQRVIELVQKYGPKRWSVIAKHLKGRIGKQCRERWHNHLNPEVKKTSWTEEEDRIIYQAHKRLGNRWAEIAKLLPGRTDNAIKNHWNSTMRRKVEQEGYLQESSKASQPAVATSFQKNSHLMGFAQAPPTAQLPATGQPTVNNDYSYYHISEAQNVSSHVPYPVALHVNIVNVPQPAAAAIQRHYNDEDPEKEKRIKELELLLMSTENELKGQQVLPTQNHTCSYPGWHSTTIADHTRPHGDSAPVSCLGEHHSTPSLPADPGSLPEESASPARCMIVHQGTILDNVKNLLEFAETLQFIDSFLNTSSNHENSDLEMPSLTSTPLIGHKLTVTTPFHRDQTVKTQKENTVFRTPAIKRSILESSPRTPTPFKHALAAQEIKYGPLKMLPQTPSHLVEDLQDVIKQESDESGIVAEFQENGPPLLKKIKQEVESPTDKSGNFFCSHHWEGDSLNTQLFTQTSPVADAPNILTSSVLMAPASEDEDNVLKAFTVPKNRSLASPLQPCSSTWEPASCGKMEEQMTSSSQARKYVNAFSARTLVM
Method in brief: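 Reporter mRNA is quantified by RT-PCR and capillary electrophoresis 24 h after dosing HepG2 cells transfected with cis-regulated reporter units, which track endogenous transcription factor activity. Gain and loss of signal are fitted versus DMSO baseline.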

[5] = molecular target: Nuclear respiratory factor 1 (Homo sapiens) (UniProt Q16656); assay: ATG_NRF1_CIS: Attagene CIS-FACTORIAL HepG2 Assay for human Nuclear Respiratory Factor 1 (NRF1) Orphan Gene (AID 2282987); settings: HepG2 NRF1 cis-element reporter, Attagene multiplex; actives raise or lower the signal
Nuclear respiratory factor 1 (Homo sapiens), sequence (Q16656 whole entry, looked up): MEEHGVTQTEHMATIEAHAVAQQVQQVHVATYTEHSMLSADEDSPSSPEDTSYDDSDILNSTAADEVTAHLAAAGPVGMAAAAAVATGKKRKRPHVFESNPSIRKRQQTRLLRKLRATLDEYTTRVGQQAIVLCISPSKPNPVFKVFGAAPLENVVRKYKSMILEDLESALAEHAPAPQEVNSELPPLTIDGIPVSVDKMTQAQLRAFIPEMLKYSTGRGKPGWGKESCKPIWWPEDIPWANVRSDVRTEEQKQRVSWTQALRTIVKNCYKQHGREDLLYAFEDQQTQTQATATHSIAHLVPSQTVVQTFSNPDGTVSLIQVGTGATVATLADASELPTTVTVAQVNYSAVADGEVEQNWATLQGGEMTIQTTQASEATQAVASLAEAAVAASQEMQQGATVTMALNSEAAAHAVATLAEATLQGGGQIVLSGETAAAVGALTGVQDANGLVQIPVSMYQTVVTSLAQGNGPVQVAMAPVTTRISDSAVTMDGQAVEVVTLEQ
Method in brief: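 Endogenous NRF1-driven reporter transcription in transfected HepG2 cells after 24 h treatment. Readout: RT-PCR products, 6-FAM labelled and resolved by capillary electrophoresis; changes fitted both directions relative to DMSO.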

[6] = ATG_NFI_CIS: Attagene CIS-FACTORIAL HepG2 Assay for human Nuclear Factor I (NFI) (AID 2282989); settings: HepG2 cis-regulatory reporter, NFI response element transcription; actives raise or lower the signal
Method in brief: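 Reporter transcripts were measured by RT-PCR with fluorescent primer extension and capillary electrophoresis 24 h post-treatment. HepG2 cells carried transiently transfected cis-regulated reporter constructs reporting endogenous factor activity; gain or loss fitted against DMSO baseline.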

[7] = molecular target: Myc proto-oncogene protein (Homo sapiens) (UniProt P01106); assay: ATG_Myc_CIS: Attagene CIS-FACTORIAL HepG2 Assay for human Myelocytomatosis (Myc) Proto-Oncogene Transcription Factor (AID 2282990); settings: HepG2, Attagene cis-reporter transcription factor activity; actives raise or lower the signal
Myc proto-oncogene protein (Homo sapiens), sequence (P01106 whole entry, looked up): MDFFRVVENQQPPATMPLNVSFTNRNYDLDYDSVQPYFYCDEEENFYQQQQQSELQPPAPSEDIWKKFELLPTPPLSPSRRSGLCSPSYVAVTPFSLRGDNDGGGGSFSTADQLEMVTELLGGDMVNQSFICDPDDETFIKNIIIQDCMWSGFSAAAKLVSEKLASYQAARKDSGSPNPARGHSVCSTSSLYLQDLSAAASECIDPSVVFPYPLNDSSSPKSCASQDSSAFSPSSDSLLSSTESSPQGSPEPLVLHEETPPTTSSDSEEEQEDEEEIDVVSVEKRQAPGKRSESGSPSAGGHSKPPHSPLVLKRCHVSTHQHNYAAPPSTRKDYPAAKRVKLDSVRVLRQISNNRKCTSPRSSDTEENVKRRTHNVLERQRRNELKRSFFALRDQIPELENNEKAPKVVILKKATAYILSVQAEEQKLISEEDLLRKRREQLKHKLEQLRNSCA
Method in brief: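 Cells of the HepG2 human liver line bear multiple cis-driven reporter transcription units. Reporter mRNA after 24 h exposure is reverse-transcribed, amplified, labelled and resolved by capillary electrophoresis, with gain- or loss-of-signal fitting relative to DMSO.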

[8] = ATG_NRF2_ARE_CIS: Attagene CIS-FACTORIAL HepG2 Assay for human Nuclear Factor Erythroid 2 Related Factor 2 (NFR2) response to Antioxidant Response Elements (ARE) (AID 2282992); settings: HepG2 Attagene ARE/NRF2 reporter, transcription factor activity; actives raise or lower the signal
Method in brief: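 Endogenous transcription factor activity read out as reporter transcript levels (RT-PCR plus capillary electrophoresis, fluorescence) in transiently transfected HepG2 cells. Measured at 24 h after dosing; gain or loss of signal fitted versus DMSO.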

[9] = ATG_Oct_MLP_CIS: Attagene CIS-FACTORIAL HepG2 Assay for human Octamer-Binding Transcription Factor (Oct) (AID 2282993); settings: HepG2 Attagene cis-factorial Oct reporter, mRNA; actives raise or lower the signal
Method in brief: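 Readout is reporter transcript level from RT-PCR with fluorescent primer extension and capillary electrophoresis, fitted in both directions against DMSO. Transfected HepG2 reporter units report endogenous factor activity after 24 h dosing.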

[10] = molecular target: Cellular tumor antigen p53 (Homo sapiens) (UniProt P04637); assay: ATG_p53_CIS: Attagene CIS-FACTORIAL HepG2 Assay for human p53 Transcription Factor (AID 2282994); settings: HepG2 p53 cis-element reporter, Attagene mRNA; actives raise or lower the signal
Cellular tumor antigen p53 (Homo sapiens), sequence (P04637 whole entry, looked up): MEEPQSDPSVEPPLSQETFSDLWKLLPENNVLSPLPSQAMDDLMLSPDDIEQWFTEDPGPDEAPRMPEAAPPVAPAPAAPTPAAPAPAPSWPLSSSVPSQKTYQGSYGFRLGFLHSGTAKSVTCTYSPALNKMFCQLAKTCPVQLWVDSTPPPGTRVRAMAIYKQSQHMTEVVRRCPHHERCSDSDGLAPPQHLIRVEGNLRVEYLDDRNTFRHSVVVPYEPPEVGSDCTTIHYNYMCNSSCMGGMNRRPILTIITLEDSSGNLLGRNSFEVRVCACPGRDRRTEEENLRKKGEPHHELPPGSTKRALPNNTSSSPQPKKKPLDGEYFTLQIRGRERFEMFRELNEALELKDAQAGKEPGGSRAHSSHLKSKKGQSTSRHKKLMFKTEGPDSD
Method in brief: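 Endogenous p53 activity read in transiently transfected HepG2 from a cis-element-driven reporter transcript after 24 h exposure. RNA reverse-transcribed, PCR-amplified, fluorescently labelled and sized by capillary electrophoresis; gain or loss fitted against DMSO baseline.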

[11] = molecular target: Oxysterols receptor LXR-beta (Homo sapiens) (UniProt P55055); assay: ATG_LXRb_TRANS: Attagene TRANS-FACTORIAL HepG2 Assay for human Liver X Receptor beta (LXRb) (AID 2282981; active = hit-call score of the fitted dose curve at least 0.9, where 1 is the maximum); settings: HepG2 Attagene TRANS GAL4-LXRb reporter, mRNA
Oxysterols receptor LXR-beta (Homo sapiens), sequence (P55055 whole entry, looked up, the tested form may be a part): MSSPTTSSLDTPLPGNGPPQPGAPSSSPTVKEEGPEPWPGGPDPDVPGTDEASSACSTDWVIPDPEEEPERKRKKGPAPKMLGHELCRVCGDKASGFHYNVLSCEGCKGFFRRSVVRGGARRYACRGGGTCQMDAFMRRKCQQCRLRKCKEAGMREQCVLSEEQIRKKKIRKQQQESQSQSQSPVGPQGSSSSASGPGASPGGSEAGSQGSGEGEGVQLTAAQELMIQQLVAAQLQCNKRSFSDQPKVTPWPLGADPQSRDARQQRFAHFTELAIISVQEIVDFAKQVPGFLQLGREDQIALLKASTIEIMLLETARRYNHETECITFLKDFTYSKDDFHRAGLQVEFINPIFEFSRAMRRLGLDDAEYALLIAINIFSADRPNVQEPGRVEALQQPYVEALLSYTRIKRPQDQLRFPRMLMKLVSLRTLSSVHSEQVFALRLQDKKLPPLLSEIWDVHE
Method in brief: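 After 24 h chemical treatment of transfected HepG2 cells carrying exogenous NR-Gal4 chimeras, reporter mRNA was quantified by fluorescent RT-PCR and capillary electrophoresis; activity taken as increase over DMSO controls.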

[12] = molecular target: Hepatocyte nuclear factor 4-alpha (Homo sapiens) (UniProt P41235); assay: ATG_HNF4a_TRANS: Attagene TRANS-FACTORIAL HepG2 Assay for human Hepatocyte Nuclear Factor 4 alpha (HNF4a) (AID 2282982; active = hit-call score of the fitted dose curve at least 0.9, where 1 is the maximum); settings: HepG2 HNF4a transactivation reporter, mRNA readout
Hepatocyte nuclear factor 4-alpha (Homo sapiens), sequence (P41235 whole entry, looked up, the tested form may be a part): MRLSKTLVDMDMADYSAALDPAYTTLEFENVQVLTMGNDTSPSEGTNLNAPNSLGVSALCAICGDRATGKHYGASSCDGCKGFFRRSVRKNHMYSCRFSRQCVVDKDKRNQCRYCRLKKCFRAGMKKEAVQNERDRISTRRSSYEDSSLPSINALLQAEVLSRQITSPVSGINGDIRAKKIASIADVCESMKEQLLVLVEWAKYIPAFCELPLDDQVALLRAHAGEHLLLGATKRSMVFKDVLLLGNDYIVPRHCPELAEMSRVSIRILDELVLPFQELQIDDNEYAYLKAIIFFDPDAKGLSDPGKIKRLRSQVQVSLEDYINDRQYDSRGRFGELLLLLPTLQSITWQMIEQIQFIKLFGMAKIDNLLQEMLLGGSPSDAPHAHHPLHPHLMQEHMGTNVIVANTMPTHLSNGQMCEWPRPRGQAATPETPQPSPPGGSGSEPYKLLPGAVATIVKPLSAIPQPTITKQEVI
Method in brief: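 Activity of an exogenous HNF4a–Gal4 fusion scored as induced GAL4-UAS reporter transcripts after 24 h chemical exposure of transfected human HepG2 cells. Read-out via RT-PCR with 6-FAM labelling and capillary electrophoresis; rise over DMSO baseline.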

[13] = ATG_M_06_TRANS: Attagene TRANS-FACTORIAL HepG2 Assay for M06 Transcription Factor (Internal Marker) (AID 2282983; active = hit-call score of the fitted dose curve at least 0.9, where 1 is the maximum); settings: HepG2 Attagene TRANS M06 internal marker reporter
Method in brief: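 Multi-reporter-transfected HepG2, 24 h treatment; reporter transcripts quantified via RT-PCR, primer-extension labelling and CE. DMSO-normalized gain-of-signal fit.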

[14] = ATG_NF_kB_CIS: Attagene CIS-FACTORIAL HepG2 Assay for human Nuclear Factor Kappa B (NF-kB) (AID 2282991); settings: HepG2 Attagene cis-factorial NF-kB reporter mRNA; actives raise or lower the signal
Method in brief: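 Readout is reporter transcript level, gain or loss versus DMSO, measured 24 h post-dose via RT-PCR, fluorescent labelling and capillary electrophoresis. Human HepG2 liver cells carried transiently transfected CIS reporter constructs reflecting endogenous factors.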

[15] = BSK_3C_TissueFactor: BioMAP Diversity Plus: 3C Assay for Tissue Factor Biomarker Activity (AID 2282997); settings: BioMAP 3C HUVEC, tissue factor biomarker readout; actives raise or lower the signal
Method in brief: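 In this endothelial system, HUVEC are treated for 24 h and Tissue Factor is assessed by ELISA, normalised to DMSO.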

[16] = BSK_3C_uPAR: BioMAP Diversity Plus: 3C Assay for Urokinase-type plasminogen activator receptor (uPAR) Biomarker Activity (AID 2282998); settings: BioMAP 3C HUVEC, uPAR biomarker ELISA; actives raise or lower the signal
Method in brief: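 Cell-surface uPAR on HUVEC (3C system) read by ELISA at 24 h post-treatment, with DMSO as baseline and fitting in both directions. Parallel cultures stained with SRB to flag overt cytotoxicity.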

[17] = BSK_3C_VCAM1: BioMAP Diversity Plus: 3C Assay for Vascular cell adhesion molecule 1 (VCAM1) Biomarker Activity (AID 2282999); settings: BioMAP 3C HUVEC, VCAM1 ELISA, cytokine-stimulated; actives raise or lower the signal
Method in brief: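 Activity fitted in both directions relative to DMSO, with ELISA measurement of the surface marker on primary HUVEC (3C) at 24 h post-treatment; parallel SRB staining (0.1% SRB, TCA-fixed, 560 nm) flagged overt cytotoxicity.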

[18] = BSK_4H_Eotaxin3: BioMAP Diversity Plus: 4H Assay for Eotaxin 3 Biomarker Activity (AID 2283000); settings: primary human endothelial cells (HUVEC); actives raise or lower the signal
Method in brief: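 ELISA quantitation of CCL26 (Eotaxin-3) protein from chemically dosed human vascular endothelial cells at 24 h; increases and decreases both scored relative to DMSO-treated baseline.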

[19] = molecular target: Nuclear receptor subfamily 4 group A member 2 (Homo sapiens) (UniProt P43354); assay: ATG_NURR1_TRANS: Attagene TRANS-FACTORIAL HepG2 Assay for human Nuclear Receptor Related Protein 1 (NURR1) (AID 2282985; active = hit-call score of the fitted dose curve at least 0.9, where 1 is the maximum); settings: HepG2 Attagene TRANS reporter, mRNA readout
Nuclear receptor subfamily 4 group A member 2 (Homo sapiens), sequence (P43354 whole entry, looked up, the tested form may be a part): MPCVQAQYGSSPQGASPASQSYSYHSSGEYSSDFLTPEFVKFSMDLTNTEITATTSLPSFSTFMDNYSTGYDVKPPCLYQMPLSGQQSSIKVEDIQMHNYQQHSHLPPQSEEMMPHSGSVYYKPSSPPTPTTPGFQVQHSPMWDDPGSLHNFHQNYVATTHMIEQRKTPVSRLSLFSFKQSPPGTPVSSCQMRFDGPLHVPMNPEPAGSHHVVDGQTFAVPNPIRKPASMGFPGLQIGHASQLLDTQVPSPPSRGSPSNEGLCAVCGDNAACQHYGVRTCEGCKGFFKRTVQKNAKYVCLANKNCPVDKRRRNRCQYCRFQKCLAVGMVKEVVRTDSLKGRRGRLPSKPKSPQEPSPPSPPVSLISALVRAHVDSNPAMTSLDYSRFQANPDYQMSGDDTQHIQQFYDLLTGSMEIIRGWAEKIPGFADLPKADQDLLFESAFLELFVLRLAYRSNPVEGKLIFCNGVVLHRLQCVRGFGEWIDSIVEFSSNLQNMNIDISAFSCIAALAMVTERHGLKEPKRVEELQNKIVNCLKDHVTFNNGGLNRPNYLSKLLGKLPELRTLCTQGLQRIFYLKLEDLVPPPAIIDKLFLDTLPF
Method in brief: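 Reporter transcript induction, measured by RT-PCR with fluorescent labelling, HpaI digestion and capillary electrophoresis, after 24 hr dosing of human HepG2 cells transiently expressing an exogenous NR-Gal4 fusion with GAL4-UAS-driven reporters; DMSO as baseline.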

Measured: AC50

CCCC[P+](CCCC)(CCCC)CCCC
inactive: [1] | [2] | [3] | [4] | [5] | [6] | [7] | [8] | [9] | [10]

CC(=O)CC(=O)Nc1ccc(C)cc1C
inactive: [1] | [11] | [12] | [13] | [3] | [4] | [5] | [6] | [7] | [14] | [8] | [9] | [10]

CCC(C)=O
inactive: [1] | [11] | [12] | [13] | [4] | [5] | [6] | [7] | [14] | [8] | [9] | [10]

CCOC(=O)C(C#N)=C(c1ccccc1)c1ccccc1
active: [5] 55.2 µM | [8] 27.6 µM
inactive: [1] | [13] | [3] | [6] | [7] | [14] | [9] | [10] | [15] | [16] | [17] | [18]

COc1cc([C@@H]2c3cc4c(cc3[C@@H](O[C@@H]3O[C@@H]5CO[C@@H](C)O[C@H]5[C@H](O)[C@H]3O)[C@H]3COC(=O)[C@H]23)OCO4)cc(OC)c1O
inactive: [1] | [12] | [13] | [4] | [5] | [6] | [7] | [14] | [8] | [9] | [10]

CCCCCc1ccco1
active: [14] 54.2 µM | [8] 31.9 µM
inactive: [1] | [12] | [19] | [4] | [5] | [6] | [7] | [9] | [10]

COc1ccc(CCN2CCC(Nc3nc4ccccc4n3Cc3ccc(F)cc3)CC2)cc1
inactive: [1] | [13] | [3] | [19] | [4] | [5] | [6] | [7] | [14] | [9] | [10] | [15] | [17]
active: [16] 5 µM | [18] 5 µM

c1ccc2[nH]cnc2c1
inactive: [1] | [2] | [4] | [5] | [6] | [7] | [14] | [8] | [9] | [10]

O=C1OC(=O)c2c(Cl)c(Cl)c(Cl)c(Cl)c21
inactive: [1] | [11] | [19] | [4] | [5] | [7] | [8] | [9] | [10]

CC(C)=CCCC(C)CCOC=O (configuration not stated)
inactive: [1] | [12] | [13] | [19] | [4] | [5] | [6] | [7] | [14] | [8] | [9] | [10]

CCCCCC(C=O)=Cc1ccccc1
inactive: [1] | [13] | [3] | [4] | [5] | [6] | [7] | [14] | [9]
active: [8] 100 µM | [10] 164 µM | [15] 31.7 µM | [16] 31.5 µM | [17] 33.1 µM | [18] 31 µM

Source: PubChem BioAssay (EPA / NIEHS)
